In the library only some 2.8% were active in any assay of this set; here they are far more common.
HTT ATP protect: protects HTT-Q103 PC12 cells, measured by ATP; PC12 HTT-Q103 induced, cytoprotection, ATP luminescence, 40 h; Potency, µM (titrated, usually from 56.4 µM), inactives show cytoprotection (ATP increase), actives largely listed as activators; hit rate 0.14% among 230,000; also: % of control where 0% means no effect; nearly all actives have a fitted effect of over 45% in size
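PC12 cells stably carrying ecdysone-inducible Htt exon 1 (Q103)–GFP were induced with 100 nM tebufenozide (final) alongside library compounds in a dose series. Cytoprotection was scored as retained ATP by ATPlite luminescence.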
ATXN viability: viability counter-screen for ATXN expression inhibitors; S2 cells (HEK-293 line with an ATXN2-luciferase reporter) viability, CellTiter-Fluor protease fluorescence, 24 h; Potency, µM (titrated, usually from 56.7 µM), most hits filed as cytotoxic; hit rate 0.49% among 400,000; AID 651635; also: nearly all actives have a fitted effect of over 40% in size
ATXN2 expr inh: ATXN2 expression inhibition; HEK-293 ATXN2-luciferase reporter, luminescence, 24 h; Potency, µM (doses to about 57 µM), for the others: top-dose activity change, negative = inhibition, actives largely listed as inhibitors; hit rate 0.72% among 360,000; also: % is scaled to controls: 0 for no effect and ±100 for the full control effect; nearly all actives have a fitted effect of over 55% in size
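ATXN2-luciferase reporter cells (luciferase flanked by upstream and downstream ATXN2 gene portions) were treated 24 h at 37 °C with compounds at up to 57 uM. SteadyGlo luminescence gave expression; GF-AFC fluorescence gave viability.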
HepG2 viability: counter-screen for TGF-b inhibitors: cytotoxicity in HepG2 cells; Potency, µM (series often up to 46.1 µM), inactives show at the top dose activity change, negative = cytotoxicity, usual class: cytotoxic; hit rate 0.76% among 410,000; HepG2 CAGA-GFP viability, ATP luminescence, 18 h; AID 588856
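HepG2 CAGA-GFP cells (1000/well, DMEM with 1% FBS) received compound, then TGF-beta at 500 pg/mL final, and were incubated 18 hours at 37 degrees C. Viability was read by CellTiter-Glo luminescence. Media-only wells were set as complete cell-killing and DMSO as no toxicity.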
TGFb SMAD3 inh: blocks TGF-b signaling. hit rate 1.2% among 410,000. HepG2 CAGA-GFP TGF-b/SMAD3 reporter, GFP fluorescence, 18 h; TGF-beta stimulated, 500 pg/mL final. Potency, µM (top dose mostly 46.1 µM), inactives show at the top dose activity, negative = inhibition, actives largely listed as inhibitors; also: % is scaled to controls: 0 for no effect and ±100 for the full control effect; nearly all actives have a fitted effect of over 65% in size
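Smad-responsive CAGA-GFP expression was quantified in HEPG2 cells exposed to compounds and 500 pg/mL final TGF-beta for 18 h at 37 degrees C; unstimulated wells defined full inhibition.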
HttQ103 aggreg: mutant huntingtin aggregation inhibition | PC12 HttQ103-GFP aggregates, Acumen cytometry, 40 h | Potency, µM (series often up to 46.1 µM), for the others: at the highest dose activity change, negative = inhibition, hits mostly inhibitors | hit rate 1.1% among 220,000; also: % is scaled to controls: 0 for no effect and ±100 for the full control effect; nearly all actives have a fitted effect of over 60% in size
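PC12 cells stably carrying ecdysone-inducible HTT exon 1 Q103–GFP were induced with tebufenozide (100 nM final) and treated with library compounds in titration. GFP aggregates in lysates were counted by laser scanning cytometry.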
Starred values were filed as active, the others as inactive; i = inactive; ? = inconclusive; nt = not tested or not shown; ! = repeats disagree; [ ] = dose if it differs, or a comment. Calls follow the shape of the dose curve; as a rule, active = well fitted curve in the direction sought with a large enough effect; inconclusive = small, poorly fitted or top-dose-only effect, or another doubt; inactive = no such curve, though single readings can be large; an effect the other way counts as inactive or inconclusive. Potency is read from the fitted curve at half-maximal effect.

SMILES	HTT ATP protect	ATXN viability	ATXN2 expr inh	HepG2 viability	TGFb SMAD3 inh	HttQ103 aggreg
O=C(COc1ccc([N+](=O)[O-])cc1)Nc1ccc(C(=O)NCc2cccnc2)cc1	-152%	nt	nt	-43%	0%	3.5µM*
O=C(NC(Cc1c[nH]c2ccccc12)C(=O)Nc1ccc(OC(F)(F)F)cc1)c1cccs1 (stereo not drawn)	10%[10 µM]	i	181%[11.3 µM]	11µM*	?	?
O=S(=O)(c1ccc(Br)cc1)N1CCN(c2nc(-c3cccs3)nc3ccccc23)CC1	nt	nt	nt	10%	12%	nt
CCOC(=O)C(=O)c1csc(NC=O)n1	nt	i	12%	nt	nt	nt
CN(CCO)C(=O)c1cn(C2CCN(Cc3cccc(C(F)(F)F)c3)CC2)nn1	nt	i	nt	nt	nt	nt
c1ccc(-c2noc(-c3ccno3)n2)nc1	1%[10 µM]	i	nt	8%	8%	-5%[9.22 µM]
CC(=O)Nc1cc2c(cc1Cl)-c1ccccc1C2	nt	i	28%	8%	-3%	nt
COc1ccc(C(=O)CCN(C)C)c2ccccc12	-10%[10 µM]	nt	nt	-103%	6.3µM*	nt
COc1ccc(-n2nc(C(=O)NCC(=O)N3CCCCCC3)c3ccccc3c2=O)cc1	nt	i	52%	2%	5%	nt
NC(c1csc(NC(=O)Nc2cccc(Cl)c2)n1)C1CCCCC1 (stereo not drawn)	nt	28µM*	?	-105%	?	nt
CCSc1nnc(C(C)NS(=O)(=O)c2cccc(Cl)c2C)n1C (stereo not drawn)	nt	i	nt	nt	nt	nt
CSc1ccc(/C=C2\C=Cc3ccc([N+](=O)[O-])cc32)cc1	nt	nt	nt	0%	4%	nt
O=C(CSc1cccc2cccnc12)N/N=C/c1ccc(O)cc1	-8%[10 µM]	i	nt	-46%	-12%	-6%[9.22 µM]
CSC(N)=NCCC[C@@H](N)C(=O)O	17%[1.9 µM]	nt	nt	nt	nt	nt
CN(C)CCCN(C(=O)c1ccco1)c1nc2cc3c(cc2s1)OCO3	nt	i	14µM*	-30%	-19%	nt
CCCCCCCCCC[n+]1cccc2c3ccccc3ccc21	-160%	?	0.67µM*	11µM*	13µM*	?
O=C(NC1=C(NC2CCS(=O)(=O)C2)C(=O)c2ccccc2C1=O)c1ccccc1 (stereo not drawn)	11%	30µM*	?	-117%	?	-9%
S=C1NC2=C(CCC/C2=C\c2ccc(Cl)cc2)C(c2ccc(Cl)cc2)N1 (stereo not drawn)	26%[10 µM]	i	14%	9%	18µM*	12%[9.22 µM]
O=C(/C=C/c1ccc([N+](=O)[O-])cc1)c1ccccc(=O)c1O	nt	nt	?	-31%	3.2µM*	nt
Cc1cc(/C=N/n2c(COc3ccccc3)nc3ccccc3c2=O)c(O)c([N+](=O)[O-])c1	41%[10 µM]	?	?	-19%	16µM*	10µM*
CC(C)(CC(=O)N1CCN(c2ccc(Cl)cc2)CC1)CC1=NS(=O)(=O)c2ccccc2N1	-46%	?	?	-9%	0%	11µM*
O=C(N/N=C/c1ccc(O)cc1O)/C(=C/c1ccccc1)CCO	14%[1.9 µM]	?	10µM*	-26%	?	?
COc1cc2c(cc1OC)CN(CCc1ccc(NC(=O)c3cc(OC)c(OC)cc3NC(=O)c3cnc4ccccc4c3)cc1)CC2	nt	nt	-26%	nt	nt	nt
CCC1CCCCN1CCCNC(=O)c1ccc2c(c1)N(Cc1cccc(Cl)c1)C(=O)c1ccccc1S2(=O)=O (stereo not drawn)	nt	nt	nt	-100%	10µM*	nt
Cc1ccccc1Cn1cc(NC(=O)c2cc3nc(-c4ccco4)cc(C(F)(F)F)n3n2)cn1	-32%	i	-10%	-4%	-9%	4%
SMILES	HTT ATP protect	ATXN viability	ATXN2 expr inh	HepG2 viability	TGFb SMAD3 inh	HttQ103 aggreg
O=C(CSc1nc(NS(=O)(=O)c2ccccc2)cc(=O)[nH]1)Nc1ccc(Cl)cc1	2%[10 µM]	i	-26%	-27%	1%	0%[9.22 µM]
C/C(CC1CC(C)(C)OC1=O)=N\NC(N)=S (stereo not drawn)	34%[10 µM]	i	-3%	4%	1%	-7%[9.22 µM]
CC(C)(C)C1CCC(=NNc2ccc(S(N)(=O)=O)cc2[N+](=O)[O-])CC1 (stereo not drawn)	-4%[10 µM]	i	1%	11µM*	?	-12%
Cc1cc(C(C)(C)C)oc1C(=O)N(CC(=O)NC1CCCC1)c1c(C)cccc1C	13%[10 µM]	?	?	16µM*	?	?
Cc1sc2nc(C3CC3)nc(SCC(=O)N3CCc4ccccc4C3)c2c1C	-8%[10 µM]	?	-3%	-17%	?	7.1µM*
CNC(=O)c1ccc2nc(-c3cccc(C)c3)c(-c3cccc(C)c3)nc2c1	nt	nt	nt	-48%	?	nt
Cc1ccc2c(c1)CN(CCNC(=O)c1cc3ccccc3oc1=O)CC(C)O2 (stereo not drawn)	nt	i	nt	nt	nt	nt
COc1ccc(C2/C=C\CN(S(=O)(=O)CC34CCC(CC3=O)C4(C)C)CC(=O)N2Cc2ccc(F)cc2)cc1 (stereo not drawn)	nt	nt	nt	-1%	-4%	nt
O=[N+]([O-])c1ccc(/C=N/n2cnc3ccccc32)s1	nt	nt	?	8.9µM*	?	16µM*
O=C(c1cnn2c1NC(=C1CC1)C=C2C(F)F)N1CCc2ccccc21	nt	nt	nt	-39%	-17%	nt
COc1ccc2[nH]c(CCc3nc4c(OC)c(OC)ccc4[nH]3)nc2c1OC	nt	nt	nt	3%	8%	nt
CC1COCC(C)N1C1=C(Cl)C(=O)c2ccccc2C1=O (stereo not drawn)	nt	?	?	-7%	?	nt
Cc1cc(Nc2ccc(F)cc2)n2c(nc3ccccc32)c1C#N	nt	nt	1%	-1%	-10%	nt
COCCN1CCN(C(=O)c2cnn(-c3nccc(-c4ccco4)n3)c2C2CC2)CC1	nt	i	nt	nt	nt	nt
COc1ccc(S[C@@H](CCN2CC[C@H](C)CCC2=O)c2ccccc2)cc1	nt	?	?	4%	16µM*	nt
O=C(/C=C/c1ccccc1Cl)c1ccccc(=O)c1O	nt	?	25µM*	-32%	?	?
COC(=O)C1=C[C@@H](C(=O)OC)[C@@H]2C3=C(C(=O)C2(C)C)[C@H](C)n2c(=O)n(C)c(=O)n2[C@@H]3C1	nt	nt	nt	-27%	?	nt
CCN(CC)CCOC(=O)c1ccc(NC(=O)c2nn(-c3ccc(C)cc3)c(=O)c3c2c2ccccc2n3C)cc1	nt	nt	nt	3.5µM*	4.5µM*	nt
Cc1ccc(CN(Cc2ccco2)C(=O)c2oc3ccc(C)cc3c2C)cc1	nt	i	4%	-27%	?	nt
O=c1[nH][nH]c(-c2ccccc2O)c1C(C[N+](=O)[O-])c1ccc(Br)cc1 (stereo not drawn)	nt	?	?	-40%	?	-4%
Cc1ccc(CN2CCSc3ccc(C(=O)N4CCN(c5ncccn5)CC4)cc32)cc1	-61%	i	-10%	2%	2%	16µM*
